Measurements taken from PubChem BioAssay (NCATS).
Results filed as inconclusive are left out. Entries that show only a call come without a potency. Activity calls are given as the source filed them. Calls follow the shape of the dose curve; as a rule, active = well fitted curve in the direction sought with a large enough effect; inconclusive = small, poorly fitted or top-dose-only effect, or another doubt; inactive = no such curve, though single readings can be large; an effect the other way counts as inactive or inconclusive.

Molecular target: Parathyroid hormone/parathyroid hormone-related peptide receptor (Homo sapiens) (UniProt Q03431)
Sequence (Q03431 whole entry, looked up): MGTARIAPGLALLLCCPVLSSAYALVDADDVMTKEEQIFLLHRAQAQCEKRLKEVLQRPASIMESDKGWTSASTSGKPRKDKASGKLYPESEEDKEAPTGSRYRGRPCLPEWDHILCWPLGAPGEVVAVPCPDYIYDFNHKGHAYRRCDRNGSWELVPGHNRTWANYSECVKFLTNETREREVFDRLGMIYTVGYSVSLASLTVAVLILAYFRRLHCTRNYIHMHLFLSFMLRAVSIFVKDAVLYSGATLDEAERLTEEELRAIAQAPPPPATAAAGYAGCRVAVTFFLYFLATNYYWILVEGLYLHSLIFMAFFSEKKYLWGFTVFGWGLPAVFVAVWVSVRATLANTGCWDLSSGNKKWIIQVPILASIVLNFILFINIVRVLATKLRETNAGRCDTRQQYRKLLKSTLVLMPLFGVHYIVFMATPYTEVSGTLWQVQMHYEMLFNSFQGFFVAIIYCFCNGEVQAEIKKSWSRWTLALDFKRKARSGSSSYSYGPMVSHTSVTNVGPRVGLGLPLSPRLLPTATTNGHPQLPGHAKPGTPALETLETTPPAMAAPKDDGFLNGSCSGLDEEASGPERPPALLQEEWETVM
Assay: qHTS for PTHR1 Agonists: Optimization Screen against the NCGC LOPAC library (AID 1347079);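 also: GloSensor cAMP luminescence in HEK-293 GP2 cells expressing human PTHR1 with IBMX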
Conditions: HEK293 GP2 PTHR1 GloSensor cAMP luminescence, 1 h; series mostly up to 57.1 µM
Method in brief: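 Signal increase flags agonism. GP2 cells, derived from HEK-293, express human PTHR1 and a GloSensor cAMP construct.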
Potency is read from the fitted curve at half-maximal effect.

SMILES | Potency
NCCC1CCCC(CCN)N1 (stereo unspecified) | inactive
COc1ccc(CCn2nnnc2C2(c3ccc(C)cc3)CC2)cc1 | inactive
O=c1[nH]c2cc(Cl)ccc2c(O)c1-c1ccc(Oc2ccccc2)cc1 | inactive
C=CC1(C)CC(=O)C2(O)C(C)(O1)C(OC(C)=O)C(O)C1C(C)(C)CCC(O)C12C (stereo unspecified) | 21.2 µM (active)
NCCCCN | inactive
CCCc1c(OCCCOc2ccc(OCC(=O)O)cc2)ccc(C(C)=O)c1O | inactive
C=CC[C@H](N)C(=O)O | inactive
Nc1ncnc2c1ncn2C1CCCC1 | inactive
Cc1nc(N=Nc2ccc(C(=O)O)cc2)c(COP(=O)(O)O)c(C=O)c1O | inactive
COc1ccc2c(c1)c(CC(=O)O)c(C)n2C(=O)c1ccccc1 | inactive
CCCOC(=O)c1c(-c2ccccc2)nc(CC)c(C(=O)SCC)c1CCC | inactive
CCCCCCCCCCC(C)(C)C(=O)Nc1c(OC)cc(OC)cc1OC | inactive
CCCC[C@@]1(C2CCCC2)Cc2cc(OCC(=O)O)c(Cl)c(Cl)c2C1=O | inactive
C/C(=C\c1ccc(C(=O)O)cc1)c1ccc2c(c1)C(C)(C)CCC2(C)C | inactive
Nc1ncnc2c1nc(Br)n2C1OC2COP(=O)(O)O[C@@H]2C1O (stereo partly specified) | inactive
O=C(O)CCC/C=C\C[C@@H]1[C@@H](/C=C/[C@H](O)C2Cc3ccccc3C2)[C@@H](F)C[C@@H]1O | inactive
O=C(O)C1CN(CCCP(=O)(O)O)CCN1 (stereo unspecified) | inactive
N=C(N)c1ccccc1 | inactive
Brc1c(Br)c(Br)c2[nH]cnc2c1Br | inactive

SMILES | Potency
Cc1nc2n(c(=O)c1CCN1CCC(c3noc4cc(F)ccc34)CC1)CCCC2O (stereo unspecified) | inactive
COc1ccc(C(=O)NCc2cccnc2)cc1C(=O)NCc1cccnc1 | inactive
O=c1cc(-c2ccccc2F)[nH]c2cc3c(cc12)OCO3 | inactive
CNC(=O)c1cc2c(cn1)[nH]c1ccccc12 | inactive
N[C@@H](Cc1ccc(F)cc1)C(=O)O | inactive
N=C(N)c1ccc(OCCCCCOc2ccc(C(=N)N)cc2)cc1 (tested in a mixture with another compound) | inactive
O=C(c1ccc2c(c1)OCCO2)N1CCCCC1 | inactive
NCC(O)(CS(=O)(=O)O)c1ccc(Cl)cc1 (stereo unspecified) | inactive
CC(C)[C@@H]1CC[C@@H](C)C[C@@H]1P(=O)(c1ccccc1)c1ccccc1 | inactive
Clc1nccc2c1ccc1ccccc12 | inactive
O=C(O)C1CCNCC1 | inactive
CC(N)=O | inactive
CC(=O)C(C)=O | inactive
O=C(O)/C=C/c1cnc[nH]1 | inactive
NC1(C(=O)O)CCc2cc(C(=O)O)ccc21 (stereo unspecified) | inactive
Oc1ccc(Cn2cc[nH]c2=S)cc1 | inactive
NC1CONC1=O (stereo unspecified) | inactive
NC(=O)CNCCC(c1ccccc1)c1ccccc1 | inactive
O=C(O)c1ccccc1Nc1cccc(OCc2ccc3ccccc3n2)c1 | inactive

Molecular target: N-terminal Xaa-Pro-Lys N-methyltransferase 1 (Homo sapiens) (UniProt Q9BV86)
Sequence (Q9BV86 whole entry, looked up): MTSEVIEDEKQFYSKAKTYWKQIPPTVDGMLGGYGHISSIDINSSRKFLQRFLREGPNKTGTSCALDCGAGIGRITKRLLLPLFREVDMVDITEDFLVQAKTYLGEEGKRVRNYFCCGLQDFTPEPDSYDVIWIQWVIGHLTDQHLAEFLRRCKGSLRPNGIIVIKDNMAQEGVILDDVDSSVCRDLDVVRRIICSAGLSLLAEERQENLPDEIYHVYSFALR
Assay: qHTS Assay for Inhibitors of N-terminal methyltransferase 1 (NTMT1): LOPAC validation of the NTMT1 SAHH-coupled ThioGlo3 Assay (AID 1347143);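 also: SAH from peptide methylation measured as thiol fluorescence via SAHH coupling and ThioGlo3; nearly all actives have a fitted effect of over 70% in size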
Conditions: recombinant NTMT1, SAHH-coupled ThioGlo3 fluorescence; series mostly up to 114 µM
Method in brief: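 In this qHTS pilot against the LOPAC set, 125nM NTMT1 met compounds tested at multiple concentrations, and fluorescence was normalized to background.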

SMILES | Potency
NCCC1CCCC(CCN)N1 (stereo unspecified) | inactive
COc1ccc(CCn2nnnc2C2(c3ccc(C)cc3)CC2)cc1 | inactive
O=c1[nH]c2cc(Cl)ccc2c(O)c1-c1ccc(Oc2ccccc2)cc1 | inactive
C=CC1(C)CC(=O)C2(O)C(C)(O1)C(OC(C)=O)C(O)C1C(C)(C)CCC(O)C12C (stereo unspecified) | inactive
NCCCCN | inactive
C=CC[C@H](N)C(=O)O | inactive
Nc1ncnc2c1ncn2C1CCCC1 | inactive
Cc1nc(N=Nc2ccc(C(=O)O)cc2)c(COP(=O)(O)O)c(C=O)c1O | inactive
COc1ccc2c(c1)c(CC(=O)O)c(C)n2C(=O)c1ccccc1 | inactive
CCCOC(=O)c1c(-c2ccccc2)nc(CC)c(C(=O)SCC)c1CCC | inactive
CCCCCCCCCCC(C)(C)C(=O)Nc1c(OC)cc(OC)cc1OC | inactive
Nc1ncnc2c1nc(Br)n2C1OC2COP(=O)(O)O[C@@H]2C1O (stereo partly specified) | inactive
O=C(O)CCC/C=C\C[C@@H]1[C@@H](/C=C/[C@H](O)C2Cc3ccccc3C2)[C@@H](F)C[C@@H]1O | inactive
O=C(O)C1CN(CCCP(=O)(O)O)CCN1 (stereo unspecified) | inactive
N=C(N)c1ccccc1 | inactive
Brc1c(Br)c(Br)c2[nH]cnc2c1Br | 50.1 µM (active)
Cc1nc2n(c(=O)c1CCN1CCC(c3noc4cc(F)ccc34)CC1)CCCC2O (stereo unspecified) | inactive

SMILES | Potency
COc1ccc(C(=O)NCc2cccnc2)cc1C(=O)NCc1cccnc1 | inactive
O=c1cc(-c2ccccc2F)[nH]c2cc3c(cc12)OCO3 | 56.2 µM (active)
N[C@@H](Cc1ccc(F)cc1)C(=O)O | inactive
N=C(N)c1ccc(OCCCCCOc2ccc(C(=N)N)cc2)cc1 (tested in a mixture with another compound) | 20 µM (active)
O=C(c1ccc2c(c1)OCCO2)N1CCCCC1 | inactive
NCC(O)(CS(=O)(=O)O)c1ccc(Cl)cc1 (stereo unspecified) | inactive
CC(C)[C@@H]1CC[C@@H](C)C[C@@H]1P(=O)(c1ccccc1)c1ccccc1 | inactive
Clc1nccc2c1ccc1ccccc12 | 50.1 µM (active)
O=C(O)C1CCNCC1 | inactive
CC(N)=O | inactive
CC(=O)C(C)=O | inactive
O=C(O)/C=C/c1cnc[nH]1 | inactive
NC1(C(=O)O)CCc2cc(C(=O)O)ccc21 (stereo unspecified) | 50.1 µM (active)
Oc1ccc(Cn2cc[nH]c2=S)cc1 | 50.1 µM (active)
NC1CONC1=O (stereo unspecified) | inactive
NC(=O)CNCCC(c1ccccc1)c1ccccc1 | inactive
